Test results as given in PubChem BioAssay.
Calls of active or inactive are those of the source.

Columns and labels:
Albumin (Bos taurus) = Albumin (Bos taurus) (UniProt P02769); assay: bovine serum albumin binders on microarray, profiling panel, artefact control for SMM control protein annotation, biochemical, small-molecule microarray, Alexa647 label, 635/667 nm fluorescence (AID 1118); conditions: BSA-A647 binding, fluorescence 635 nm, higher = more signal;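 note: score merges 667 nm emission intensity and signal-to-noise per printed compound spot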
[1] = small-molecule microarray binders of probe aXIP, primary screen, biochemical, NeuroSMM set, 635/667 nm fluorescence (AID 1119); conditions: higher = more signal, called active from +8 up or from −8 down;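 note: probe is the protein aXip251-270 applied at 1 µg/mL to compound-printed slides; binding of probe to printed compounds measured as 667 nm fluorescence plus signal to noise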
[2] = small-molecule binders of probe aNOTCH3, primary screen, biochemical, small-molecule microarray, 635/667 nm fluorescence (AID 1120); conditions: higher = more signal;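 note: probe is a biotin-tagged antibody raised against NOTCH3 rather than NOTCH3 protein; score merges spot fluorescence near 667 nm with spot signal to noise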
[3] = small-molecule binders of probe aNOTCH2, primary screen, biochemical, small-molecule microarray, 635/667 nm fluorescence (AID 1121); conditions: higher = more signal;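 note: score merges feature fluorescence read at 667 nm with its signal to noise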
[4] = target: Carbonic anhydrase 2 (Homo sapiens) (UniProt P00918); assay: CAII small-molecule binders, profiling panel, biochemical, small-molecule microarray, Alexa647-labelled CAII (AID 1122); conditions: CAII-A647 binding fluorescence, higher = more signal
[5] = COS7 lysate on small-molecule microarray, probe aHis, 635 nm (AID 1123); conditions: COS7 cell lysate, fluorescence, higher = more signal;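 note: z-score combines 667nm fluorescence intensity with signal-to-noise per printed compound spot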
[6] = compound binding in COS7 lysate, probe aLAP1, primary screen, cell lysate, small-molecule microarray (AID 1124); conditions: probe aLAP1, fluorescence, higher = more signal;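 note: lysate comes from COS7 cells expressing LAP1 and is applied at 0.3 µg/mL; score merges spot fluorescence near 667 nm with signal-to-noise over triplicate slides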
Sam68 (KHDRBS1) = assay: Sam68 small-molecule binders, primary screen, biochemical, small-molecule microarray, 635 nm fluorescence (AID 1125); conditions: small-molecule microarray binding, higher = more signal;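 note: score merges 667 nm channel intensity with signal to noise over triplicate slides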
[7] = test system: Chordin-like protein 2 (CHRDL2); assay: CHRDL2 small-molecule binders, primary screen, biochemical, small-molecule microarray, 635 nm fluorescence (AID 1126); conditions: small-molecule microarray binding, fluorescence 635 nm; higher = more signal;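 note: printed compound slides probed with Chrdl2 protein at 4 µg/mL for 1 h at 4 C; score merges 667 nm emission intensity with signal to noise over three replicate slides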
[8] = target: Concanavalin-A (Canavalia ensiformis) (UniProt P02866); assay: ConA small-molecule binders, primary screen, artefact control for SMM control protein annotation, biochemical, small-molecule microarray, Alexa647 label, 635 nm (AID 1127); conditions: ConA-A647 binding fluorescence, higher = more signal;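 note: z combines 667 nm emission intensity with signal-to-noise across three replicate slides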
Concanavalin-A (Canavalia ensiformis), sequence (P02866 whole entry, looked up): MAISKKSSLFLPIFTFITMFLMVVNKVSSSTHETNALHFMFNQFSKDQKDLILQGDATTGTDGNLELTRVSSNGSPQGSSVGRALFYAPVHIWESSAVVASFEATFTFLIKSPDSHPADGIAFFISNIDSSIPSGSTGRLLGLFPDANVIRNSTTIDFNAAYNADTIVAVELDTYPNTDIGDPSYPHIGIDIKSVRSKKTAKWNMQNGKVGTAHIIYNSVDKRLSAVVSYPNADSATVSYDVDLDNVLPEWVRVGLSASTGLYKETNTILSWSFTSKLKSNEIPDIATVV

Albumin (Bos taurus), sequence (P02769 whole entry, looked up): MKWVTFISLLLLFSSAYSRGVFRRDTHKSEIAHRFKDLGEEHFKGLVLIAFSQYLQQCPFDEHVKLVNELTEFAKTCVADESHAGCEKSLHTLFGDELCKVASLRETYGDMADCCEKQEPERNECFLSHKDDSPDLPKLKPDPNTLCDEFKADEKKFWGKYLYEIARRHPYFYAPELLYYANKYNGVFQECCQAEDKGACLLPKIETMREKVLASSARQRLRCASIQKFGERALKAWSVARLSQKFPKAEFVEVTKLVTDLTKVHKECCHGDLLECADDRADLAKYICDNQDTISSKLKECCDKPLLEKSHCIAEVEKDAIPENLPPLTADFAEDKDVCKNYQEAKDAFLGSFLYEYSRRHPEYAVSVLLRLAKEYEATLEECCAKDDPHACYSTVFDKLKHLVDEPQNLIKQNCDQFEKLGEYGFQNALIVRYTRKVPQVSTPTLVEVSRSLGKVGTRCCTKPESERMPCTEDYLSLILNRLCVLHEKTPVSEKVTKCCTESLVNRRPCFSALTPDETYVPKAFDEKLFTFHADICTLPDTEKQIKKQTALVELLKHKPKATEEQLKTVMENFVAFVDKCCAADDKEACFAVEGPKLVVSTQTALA

Compound | composite z-score (Albumin (Bos taurus)) | composite Z-score [1] | composite z-score [2] | composite z-score [3] | composite z-score [4] | composite z-score [5] | composite z-score [6] | composite z-score (Sam68 (KHDRBS1)) | composite z-score [7] | composite z-score [8]
CN(C)c1ccc(C(O)C2C=CC3C(=O)NC(=O)C3N2Nc2ccccn2)cc1 (stereo not given) | 0.396 | 0.378 (inactive) | -0.0419 | 0.046 | 0.788 | 0.718 | 0.282 | 0.711 | 0.987 | 0.372
[N-]=[N+]=NCc1ccccc1[C@@H]1OC(c2ccc(OCCCO)cc2)=N[C@]1(CCS(=O)(=O)c1ccccc1)C(=O)O | 0.951 | 0.0313 (inactive) | 0.0311 | -0.0145 | 0.786 | 1.6 | 0.0649 | 0.585 | -1.92 | 0.448
COc1cc2c(cc1O)C(C1CC1)N(C)CC2 (stereo not given) | 0.789 | -0.519 (inactive) | -0.257 | -0.19 | 0.902 | -0.374 | -0.308 | -0.758 | -0.778 | -1.91
NCCCCCNC(=O)[C@H]1C[C@H]2C(=O)N3CCC[C@H]3C(=O)N2[C@H]1c1cccc(OCCO)c1 | 0.729 | 0.325 (inactive) | 0.185 | 0.0305 | 0.705 | 1.59 | 0.466 | 0.967 | 0.18 | 0.894
CCCCCCCCCC(O)C1C=CC2C(=O)N(c3ccccc3)C(=O)C2N1Nc1cc(OC)c(OC)c(OC)c1 (stereo not given) | 0.168 | 0.182 (inactive) | -0.0751 | -0.14 | 0.528 | 2.25 | -0.354 | 0.683 | -0.919 | 0.932
CC(C)N1C(=O)C[C@@](C(=O)NC2CC2)(c2ccc([N+](=O)[O-])cc2)[C@H]1c1ccc(CO)cc1 | -1.1 | -0.239 (inactive) | -0.339 | -0.14 | 0.525 | 2.95 | 0.965 | -0.203 | -1.08 | -0.0039
C=CCC(OC(C)=O)[C@@H]1[C@@H](N(Cc2cccc3ccccc23)C(=O)Cc2ccc(OC)cc2)c2cc(OCCCO)ccc2N1C(=O)c1ccc(-c2ccccc2)cc1 (stereo not given in full) | 0.249 | -0.166 (inactive) | -0.0647 | -0.0895 | -0.0283 | 0.917 | 0.181 | -0.189 | 0.0133 | -0.285
CC(C)[Si](C#CCCCC#N)(O[C@H](c1ccccc1)c1cn(Cc2ccccc2)nn1)C(C)C | 0.728 | -0.535 (inactive) | 0.123 | -0.174 | 0.249 | 0.691 | 0.272 | 1.16 | 0.568 | 0.536
CCOC(=O)C[C@H]1[C@H](OC(=O)c2ccc(C(=O)c3ccccc3)cc2)[C@@H](NC(=O)c2ccc3ccccc3n2)c2cc(OCCCO)ccc2N1C(=O)Cc1ccc(OC)cc1 | 0.567 | -0.201 (inactive) | 0.0779 | -0.153 | -0.175 | 0.759 | -0.263 | 0.627 | -0.384 | 0.93
COc1cc2c(cc1O)C(c1ccc(CN3CCCC3)cc1)N(Cc1cc3c(cc1Br)OCO3)CC2 (stereo not given) | 0.905 | 0.0698 (inactive) | -0.0089 | -0.102 | 0.891 | 0.796 | 0.119 | -0.521 | -0.0867 | 0.655
[N-]=[N+]=Nc1ccccc1[C@@H]1OC(c2ccc(OCCCO)cc2)=N[C@]1(Cc1ccccc1)C(=O)N1CCCCC1 | 0.712 | 0.254 (inactive) | 0.22 | -0.108 | 0.415 | 1.94 | 1.36 | 1.29 | -0.365 | 0.948
CCOC(=O)C[C@H]1[C@H](OC(=O)c2ccccc2-c2ccccc2)[C@@H](NC(=O)c2ccc3ccccc3n2)c2cc(OCCCO)ccc2N1C(=O)Cc1ccc(OC)cc1 | 0.505 | -0.891 (inactive) | 0.033 | -0.106 | 0.105 | 0.428 | 0.134 | 0.368 | 0.456 | 0.0562
C=CC[C@@]1(C(=O)NCCCOC)N=C(c2ccc(OCCCO)cc2)O[C@@H]1c1ccccc1 | 0.8 | 0.604 (inactive) | 0.169 | 0.0977 | 0.597 | 3.2 | 0.601 | 0.316 | -0.919 | 0.174
CCOC(=O)C1=C[C@@H](C(C)(C)C)N(S(=O)(=O)c2ccc(C)cc2)[C@H]1c1cccc2ccccc12 | 0.261 | 0.592 (inactive) | 0.0327 | -0.101 | 0.312 | 1.76 | 0.0493 | 1.05 | -0.516 | 1.05
CCCN1C(=O)[C@@]2(Cc3ccccc31)N=C(c1ccc(OCCCO)cc1)O[C@H]2c1ccccc1 | -0.324 | 0.953 (inactive) | 0.0916 | 0.0118 | 0.523 | 1.88 | 0.587 | 1.31 | 0.201 | 1.13
COc1ccc(CCNC(=O)[C@@]2(Cc3ccccc3I)c3ccccc3C(=O)N(C3CCCCC3)[C@H]2c2ccc(CO)cc2)cc1 | 0.471 | -0.0065 (inactive) | -0.0647 | -0.162 | 0.218 | 1.5 | -0.167 | 0.621 | -0.718 | 0.969
Cc1ccc(S[C@]2(C(=O)NCCN3CCOCC3)CC(=O)N(Cc3ccccc3Cl)[C@@H]2c2ccc(CO)cc2I)cc1 | 0.243 | 0.555 (inactive) | 0.0226 | 0.584 | 0.805 | 2.75 | 1.49 | 0.653 | -0.35 | -0.763
COCCOC(=O)N1C(=O)[C@@]2(c3ccccc31)[C@H](C(=O)NC[C@H](O)c1ccccc1)[C@H]1C(=O)O[C@H](c3ccccc3)[C@H](c3ccccc3)N1[C@@H]2c1ccc(O)cc1 | -0.411 | 0.244 (inactive) | -0.198 | 0.0377 | 0.432 | 2.28 | 0.236 | 1.3 | 1.04 | 1.12
Cn1cccc1C(O)C1C=CC2C(=O)N(c3ccccc3)C(=O)C2N1Nc1ccccc1 (stereo not given) | 0.857 | 0.581 (inactive) | 0.346 | 0.2 | 0.805 | 2.37 | 0.461 | 1.3 | 0.352 | 1.19
CO[C@H]1O[C@H](CO)[C@@H](OC(=O)Nc2ccccc2)[C@H](OC(=O)c2cc3ccccc3[nH]2)[C@H]1OC(=O)c1cc2ccccc2[nH]1 | 0.124 | 1.12 (inactive) | -0.0368 | -0.0166 | 0.793 | 0.68 | 0.94 | 0.396 | 0.132 | 0.282
COCCOC(=O)N1C(=O)[C@@]2(c3cc(C#CC4(O)CCCCCC4)ccc31)[C@H](C(=O)Nc1nc3ccccc3s1)[C@H]1C(=O)O[C@H](c3ccccc3)[C@H](c3ccccc3)N1[C@@H]2c1ccc(O)cc1 | 0.25 | 0.56 (inactive) | 0.188 | -0.088 | 0.303 | 1.59 | 0.713 | 1.3 | 0.626 | 1.18
COCCOC(=O)N1C(=O)[C@@]2(c3ccccc31)[C@H](c1ccc(O)cc1)N1[C@H](c3ccccc3)[C@H](c3ccccc3)OC(=O)[C@H]1[C@@H]2C(=O)N1CCN(c2ncccn2)CC1 | 0.397 | 0.0692 (inactive) | -0.0014 | 0.0456 | 0.202 | 1.83 | 1.03 | 1.2 | 0.375 | 0.928
C=CCN1Cc2ccccc2[C@@H]2OC(c3ccc(OCCCO)cc3)=N[C@]2(CC=C)C1=O | -0.187 | 1.79 (inactive) | 0.43 | 0.147 | 0.544 | 3.16 | 0.585 | 1.22 | 1.44 | 1.1
COCCCNC(=O)[C@@]1(Sc2ccc(C)cc2)CC(=O)N(C2Cc3ccccc3C2)[C@@H]1c1ccc(CO)cc1 | 0.0753 | 1.23 (inactive) | -0.157 | -0.181 | 0.748 | 0.537 | 0.352 | 0.209 | -1.86 | 0.163
COc1ccc([Si](C)(C)[C@@H]2[C@@H](CCO)O[C@]3(C(=O)N(Cc4ccccc4)c4ccc(N5CCOC5=O)cc43)[C@H]2C)cc1 | 0.279 | 0.774 (inactive) | -0.0647 | -0.102 | 0.324 | 0.747 | 0.294 | 1.32 | 0.127 | 0.816
CCCNC(=O)[C@@]1(Sc2ccc(C)cc2)CC(=O)N(C2Cc3ccccc3C2)[C@@H]1c1ccc(CO)cc1I | -0.533 | -0.0764 (inactive) | 0.606 | -0.0186 | 0.427 | 0.807 | 0.702 | 0.95 | 0.378 | -0.162
COCCOC(=O)N1C(=O)[C@@]2(c3cc(C#CC4(O)CCCCCC4)ccc31)[C@H](c1ccc(O)cc1)N1[C@H](c3ccccc3)[C@H](c3ccccc3)OC(=O)[C@H]1[C@@H]2C(=O)N1CCN(c2ncccn2)CC1 | 0.521 | 0.883 (inactive) | 0.0562 | -0.12 | 0.437 | 1.29 | 0.46 | 1.29 | -0.163 | 1.12
COCCCNC(=O)[C@@H]1c2ccccc2C(=O)N(C(C)C)[C@H]1c1ccc(CO)cc1 | 0.0913 | 0.0178 (inactive) | 0.0577 | -0.125 | 0.25 | -0.756 | -0.366 | 0.0457 | -0.0306 | 0.856
